Binding signal data for 40 sequences are collected here from PMC5700166.

Positions count from the first letter of the chain named.

In one test the target is T1, GST-Nv-NF-kB (Cys allele) (Nematostella vectensis, UniProt E5G601 2-411).
T1 sequence: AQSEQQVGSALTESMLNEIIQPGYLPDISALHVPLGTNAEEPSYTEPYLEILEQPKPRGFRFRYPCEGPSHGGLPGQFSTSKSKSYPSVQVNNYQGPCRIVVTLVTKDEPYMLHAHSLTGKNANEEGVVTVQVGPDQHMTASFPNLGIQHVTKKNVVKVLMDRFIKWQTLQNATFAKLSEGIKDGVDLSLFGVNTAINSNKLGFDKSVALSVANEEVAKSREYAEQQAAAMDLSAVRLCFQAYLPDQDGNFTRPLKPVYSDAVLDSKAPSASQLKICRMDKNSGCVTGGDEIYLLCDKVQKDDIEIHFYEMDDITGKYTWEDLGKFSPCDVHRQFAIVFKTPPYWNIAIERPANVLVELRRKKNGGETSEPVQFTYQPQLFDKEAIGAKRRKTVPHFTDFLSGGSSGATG
Nature of the test: protein-binding microarray (PBM); PBM: ~300 nM protein, 6 mM HEPES pH 7.8, 80 mM KCl, 0.5 mM EDTA, 0.5 mM EGTA, 6% glycerol, 35 ng/ul poly-dIdC, 1% milk, 1 h, room temperature; Ap Aiptasia and Nv Nematostella (sea anemones) / Co Capsaspora / Aq Amphimedon (sponge) / Dm Drosophila / Hu human; RHD is the Rel homology domain; high values mean tight binding. To be noted: dsDNA, one strand shown.
The sequence “CCGATTAACATCACAAAATTCCCTGATGTTAATCGGGTCTTGATTCGCTTGACGCTGCTG” gave a binding signal of 8.61 z-score.

“CCGATTAACATCAAGAGATTCCCTGATGTTAATCGGGTCTTGATTCGCTTGACGCTGCTG”: the binding signal is 3.88 z-score.

As to “CCGATTAACATCAAGGGGAATTCTGATGTTAATCGGGTCTTGATTCGCTTGACGCTGCTG”, the binding signal is 11.3 z-score.

Another test deals with T2, GST-Nv-NF-kB (Ser allele) (Nematostella vectensis, UniProt A7UNT2 2-411).
T2 sequence: T1 sequence with Q21R, C66S, S207N, E215Q, V217A, E225K, A268E, D399E
The test is described as above. To be noted: dsDNA, one strand shown.
Sequence “CCGATTAACATCAGAAATACCCCTGATGTTAATCGGGTCTTGATTCGCTTGACGCTGCTG” registered a binding signal of 6.08 z-score.

On to “CCGATTAACATCAAATCATTCCCTGATGTTAATCGGGTCTTGATTCGCTTGACGCTGCTG”, for which the binding signal was determined as 3.1 z-score.

Sequence “CCGATTAACATCAGAATTACCCCTGATGTTAATCGGGTCTTGATTCGCTTGACGCTGCTG” showed a binding signal of 5.04 z-score.

“CCGATTAACATCAGGGGGGTTAATGATGTTAATCGGGTCTTGATTCGCTTGACGCTGCTG” came in with a binding signal of 4.14 z-score.

Turning to “CCGATTAACATCAAAATTCCCCCTGATGTTAATCGGGTCTTGATTCGCTTGACGCTGCTG”, the binding signal was 13.3 z-score.

Consider “CCGATTAACATCAATTCCCCTGATGATGTTAATCGGGTCTTGATTCGCTTGACGCTGCTG”, for which the binding signal was determined as 9.02 z-score.

In turn, “CCGATTAACATCAGGGGAATACCTGATGTTAATCGGGTCTTGATTCGCTTGACGCTGCTG” showed a binding signal of 10.1 z-score.

In turn, “CCGATTAACATCATTCCCGGGAATGATGTTAATCGGGTCTTGATTCGCTTGACGCTGCTG” returned a binding signal of 3.45 z-score.

Take “CCGATTAACATCACGAAATCCCCTGATGTTAATCGGGTCTTGATTCGCTTGACGCTGCTG”: the binding signal turned out to be 11.6 z-score.

The sequence “CCGATTAACATCAATCTTCCCCCTGATGTTAATCGGGTCTTGATTCGCTTGACGCTGCTG” displayed a binding signal of 7.73 z-score.

Regarding “CCGATTAACATCAGAGTTCCCCCTGATGTTAATCGGGTCTTGATTCGCTTGACGCTGCTG”, the binding signal is 8.12 z-score.

The sequence “CCGATTAACATCAGGGGATAACCTGATGTTAATCGGGTCTTGATTCGCTTGACGCTGCTG” returned a binding signal of 6.92 z-score.

With “CCGATTAACATCAGGGGATTCCATGATGTTAATCGGGTCTTGATTCGCTTGACGCTGCTG”, the binding signal is 9.49 z-score.

Take “CCGATTAACATCAAGGGGGATATTGATGTTAATCGGGTCTTGATTCGCTTGACGCTGCTG”: the binding signal was found to be 7.37 z-score.

“CCGATTAACATCAGGGGGGAAAATGATGTTAATCGGGTCTTGATTCGCTTGACGCTGCTG” returned a binding signal of 8.77 z-score.

Turning to “CCGATTAACATCAAAATCCCCCTTGATGTTAATCGGGTCTTGATTCGCTTGACGCTGCTG”, the binding signal is 12.1 z-score.

“CCGATTAACATCAGGGGTATTTATGATGTTAATCGGGTCTTGATTCGCTTGACGCTGCTG” displayed a binding signal of 5.54 z-score.

The sequence “CCGATTAACATCAGGGAGTTTTATGATGTTAATCGGGTCTTGATTCGCTTGACGCTGCTG” displayed a binding signal of 6.78 z-score.

For the sequence “CCGATTAACATCAAGGGGGTTTCTGATGTTAATCGGGTCTTGATTCGCTTGACGCTGCTG”, the binding signal is 8.76 z-score.

In turn, “CCGATTAACATCAAAACTCCCCGTGATGTTAATCGGGTCTTGATTCGCTTGACGCTGCTG” yielded a binding signal of 6.9 z-score.

Sequence “CCGATTAACATCAATTTTCCCCATGATGTTAATCGGGTCTTGATTCGCTTGACGCTGCTG” yielded a binding signal of 9.27 z-score.

In turn, “CCGATTAACATCAAAAAATCCCATGATGTTAATCGGGTCTTGATTCGCTTGACGCTGCTG” came in with a binding signal of 4.17 z-score.

In the case of “CCGATTAACATCAGGGGAAAGAATGATGTTAATCGGGTCTTGATTCGCTTGACGCTGCTG”, the binding signal amounted to 8.18 z-score.

Take “CCGATTAACATCAATTTTCCCACTGATGTTAATCGGGTCTTGATTCGCTTGACGCTGCTG”: the binding signal turned out to be 4.57 z-score.

The sequence “CCGATTAACATCAAATTTCCCATTGATGTTAATCGGGTCTTGATTCGCTTGACGCTGCTG” displayed a binding signal of 4.27 z-score.

In the case of “CCGATTAACATCAACAAAATCCCTGATGTTAATCGGGTCTTGATTCGCTTGACGCTGCTG”, the binding signal turned out to be 3.66 z-score.

Sequence “CCGATTAACATCAGGGGAAAACATGATGTTAATCGGGTCTTGATTCGCTTGACGCTGCTG” came in with a binding signal of 9.93 z-score.

With “CCGATTAACATCAGGCCTTTCCCTGATGTTAATCGGGTCTTGATTCGCTTGACGCTGCTG”, the binding signal is 2.62 z-score.

Regarding “CCGATTAACATCAGGGAGTACCCTGATGTTAATCGGGTCTTGATTCGCTTGACGCTGCTG”, the binding signal was found to be 3.49 z-score.

Consider “CCGATTAACATCAGGACGTCCCCTGATGTTAATCGGGTCTTGATTCGCTTGACGCTGCTG”, for which the binding signal turned out to be 4.26 z-score.

The sequence “CCGATTAACATCACAAAAAACCCTGATGTTAATCGGGTCTTGATTCGCTTGACGCTGCTG” had a binding signal of 4.38 z-score.

As for “CCGATTAACATCAGATAATCCCCTGATGTTAATCGGGTCTTGATTCGCTTGACGCTGCTG”, the binding signal turned out to be 9.43 z-score.

For the sequence “CCGATTAACATCAGGGAAAGACCTGATGTTAATCGGGTCTTGATTCGCTTGACGCTGCTG”, the binding signal is 4.32 z-score.

As for “CCGATTAACATCAGGGGAAAAGATGATGTTAATCGGGTCTTGATTCGCTTGACGCTGCTG”, the binding signal was 9.01 z-score.

Consider “CCGATTAACATCAGCAATCCCCCTGATGTTAATCGGGTCTTGATTCGCTTGACGCTGCTG”, for which the binding signal amounted to 6.95 z-score.

“CCGATTAACATCAAGGGGGAATCTGATGTTAATCGGGTCTTGATTCGCTTGACGCTGCTG”: the binding signal is 9.87 z-score.

“CCGATTAACATCAATAAAACCCCTGATGTTAATCGGGTCTTGATTCGCTTGACGCTGCTG” gave a binding signal of 5.34 z-score.

Turning to “CCGATTAACATCACAAAATTCCCTGATGTTAATCGGGTCTTGATTCGCTTGACGCTGCTG”, the binding signal came to 8.58 z-score.

Turning to “CCGATTAACATCAAGAGATTCCCTGATGTTAATCGGGTCTTGATTCGCTTGACGCTGCTG”, the binding signal was 3.73 z-score.

“CCGATTAACATCAAGGGGAATTCTGATGTTAATCGGGTCTTGATTCGCTTGACGCTGCTG” gave a binding signal of 12.1 z-score.
